High-throughput results as filed in PubChem.
SW480 rereplic: A quantitative high throughput screen for small molecules that induce DNA re-replication in SW480 colon adenocarcinoma cells. SW480 DNA re-replication, Hoechst DNA content imaging, 48 h. Potency, µM (doses to about 46.1 µM), for inactives: top-dose re-replication activation, hits mostly activators. hit rate 1.8% among 340,000. AID 624297, 2012; further: potency means the concentration at half of the fitted maximal effect; % of control where 0% means no effect; nearly all actives have a fitted effect of over 55% in size
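Cells (250 per well) received 23 nL compound or DMSO by pin tool and were kept 48 hr at 37 C, 5% CO2. Nuclei were then stained with Hoechst for 40 min and scanned for DNA content.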
KB-3-1 cytotox: qHTS assay for MDR1-selective chemotherapeutics: Primary screen using the parental adenocarcinoma cell KB-3-1. KB-3-1 viability, CellTiter-Glo ATP luminescence, 72 h. hit rate 1.4% among 400,000. Potency, µM (top dose mostly 46.1 µM), hits mostly cytotoxic; further: potency means the concentration at half of the fitted maximal effect; on the % scale 0 is the no-effect control and ±100 the full control effect; nearly all actives have a fitted effect of over 60% in size
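Parental KB-3-1 viability, qHTS format: 72 h compound exposure, 37 °C; CellTiter-Glo; media-only wells and DMSO plates as controls; concentration-effect fits on corrected data.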
MCF10A rerep: A quantitative high throughput screen for small molecules that induce DNA re-replication in MCF 10a normal breast cells. Potency, µM (doses to about 46.1 µM), without a hit: at the highest dose activity, positive = re-replication, hits mostly activators. hit rate 2.9% among 350,000. MCF 10A DNA re-replication, Hoechst nuclear intensity, 48 h. AID 624296, 2012; further: potency means the concentration at half of the fitted maximal effect; % of control where 0% means no effect; nearly all actives have a fitted effect of over 50% in size
IL1B secr inh: qHTS for Inhibitors of Inflammasome Signaling: IL-1-beta AlphaLISA Primary Screen | hit rate 4.7% among 360,000 | THP-1 LPS/ATP IL-1B secretion, AlphaLISA, 16 h; hits give low values | AID 743279, 2014 | activity change, % at 57.5 µM; in the data active means activity change below about -50%; inconclusive means mostly about -30% to -49%; further: on the % scale 0 is the no-effect control and ±100 the full control effect
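Secreted IL-1B measured by AlphaLISA bead assay after 16 h compound exposure of THP-1 cells; compounds (final up to 57.5 uM) added 1 h before LPS (250 ng/mL) and ATP (1.25 mM) stimulation; lower signal means less secretion.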
KB-V1 cytotox: qHTS assay for MDR1-selective chemotherapeutics: Primary screen using the drug-selected MDR subline cells KB-V1; KB-V1 MDR cells viability, CellTiter-Glo, 72 h; Potency, µM (doses to about 46.1 µM), most hits filed as cytotoxic; hit rate 3.4% among 400,000; AID 1347076, 2019; further: potency means the concentration at half of the fitted maximal effect; on the % scale 0 is the no-effect control and ±100 the full control effect; nearly all actives have a fitted effect of over 60% in size
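Drug-selected KB-V1 cells, grown in DMEM lacking phenol red with 10% FBS, receive compound titrations; after three days at 37 degrees C, surviving cell ATP is quantified by CellTiter-Glo luminescence and responses normalized and curve-fitted.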
* = called active by the depositor; i = inactive; ? = inconclusive; / = not tested or not shown; [ ] = dose if it differs, or a comment. Most compounds without a hit are left out; they make up all but 9.9% or so of the library. Unless noted, the call rests on the fitted dose curve; in most records, active means well fitted curve in the direction sought with a large enough effect; inconclusive means small, poorly fitted or top-dose-only effect, or another doubt; inactive means no such curve, though single readings can be large; an effect the other way counts as inactive or inconclusive.

SMILES	SW480 rereplic	KB-3-1 cytotox	MCF10A rerep	IL1B secr inh	KB-V1 cytotox
CC[C@H](C)C(=O)O[C@H]1CCC=C2C=C[C@H](C)[C@H](CC[C@@H]3C[C@@H](O)CC(=O)O3)[C@H]21	?	?	-15.1%	4.7	?
Cc1c(C(=O)OCC2CCCO2)[nH]c2c1C(=O)CC(c1ccco1)C2 (stereo not drawn)	2.91µM*	3.26µM*	3.66µM*	-22.4	4.11µM*
O=C(CCl)N(c1ccccc1)c1c[nH]c2ccccc12	?	16.4µM*	14.6µM*	-99.5*	16.4µM*
COc1ccc2nc(/N=C/c3c(C)[nH]n(-c4ccc(C)cc4)c3=O)sc2c1	0.6%	?	6.7%	16.0	8.2µM*
O=C(Cc1cccs1)NCCS(=O)(=O)N1CCN(c2ccccc2F)CC1	23.1µM*	11.6µM*	16.4µM*	6.6	?
COc1ccc(CNS(=O)(=O)c2cc3c4c(c2)C(C)C(=O)N4CCC3)cc1 (stereo not drawn)	-16.6%	i	?	17.5	i
O=C(Nc1ccc2[nH]c(=O)[nH]c2c1)c1ccc([N+](=O)[O-])o1	2.91µM*	?	5.8µM*	?	?
CCOc1ccc(N(CC)C(=O)c2cc3c(s2)-c2ccccc2OC3)cc1	/	i	/	/	i
CCOc1ccc(-c2nc(SC(C(C)=O)C(=O)N(C)C)c3c(=O)n(C)c(=O)n(C)c3n2)cc1 (stereo not drawn)	/	i	/	/	?
COc1ccc(CCNC(=O)c2ccc3ccccc3n2)cc1	2.3%	i	24.1%	-12.1	?
Cc1ccc(NC(=O)c2ccc(-c3nn(C)c(=O)c4ccccc34)cc2)cc1	-0.6%	i	4.0%	-7.7	20.6µM*
O=C(Nc1cc(-c2nc3ccccc3s2)ccc1Cl)c1ccc2c(c1)OCO2	-10.1%	i	9.2µM*	-28.7	i
Cc1cc(C(=O)CN2C(=O)c3cccc(N)c3C2=O)c(C)n1Cc1cccs1	?	i	2.59µM*	-18.6	i
COc1ccc(NC(=O)c2c(NC(=O)C(F)(F)F)sc3c2CCCCC3)cc1	/	i	/	/	i
CCc1nc2ccc(C(=O)Nc3cccc(OCC(=O)N(C)C)c3)cn2c1N(C)Cc1cc2ccccc2s1	/	?	/	-17.0	?
CC(C)c1ccc(NC(=O)c2snc3ccc(Cl)cc23)cc1	?	0.0517µM*	?	-7.6	?
CC(C)c1ccc(CC(=O)N2CCC2(C)C(=O)NCC(C)(C)C)cc1 (stereo not drawn)	/	i	/	-74.5*	i
CC(C)c1ccc(S(=O)(=O)N2CCN(C(=O)C3CCCCC3)CC2)cc1	?	i	2.7%	-1.4	i
COc1cccc(NC(=S)NC(=O)c2cncc(Br)c2)c1	18.4µM*	?	15.8%	-8.9	i
O=C(CNC(=O)c1ccc(Br)o1)NCc1ccc(Cl)cc1	?	i	25.9µM*	3.7	i
CCc1ccc(NC2=CC(=O)CC(C)(C)C2)cc1	-1.8%	i	-14.8%	-56.0*	i
CCCCn1c(Cn2nc(C(=O)O)c3ccccc3c2=O)nc2cc(S(N)(=O)=O)ccc21	-1.4%	i	8.8%	22.9	i
COc1ccc(CC(=O)Nc2nc(-c3ccc(F)c(F)c3)cs2)cc1	?	?	?	-84.8*	?
CCOc1ccc(OCC)c(S(=O)(=O)NCc2ccccc2)c1	2.3%	i	-16.3%	-24.0	i
COc1ccc(CCN2C(=O)N[C@@H](C(C)C)C2=O)cc1	-5.5%	i	-9.3%	45.7	i
SMILES	SW480 rereplic	KB-3-1 cytotox	MCF10A rerep	IL1B secr inh	KB-V1 cytotox
CN(C)C1=NCCN1CCc1ccc(F)cc1	-8.3%	i	0.5%	10.1	i
CSc1ccc(CN2CCN(C(C)C)C(CCO)C2)cc1 (stereo not drawn)	-2.2%	i	17.8%	1.8	i
Cc1cnc(C)c(Nc2nc(C(N)Cc3ccc(F)cc3)cs2)n1 (stereo not drawn)	/	i	/	-20.1	i
COc1ccc(-c2nc3c(c(SCc4ccc(Br)cc4)n2)Cc2c(CO)cnc(C)c2O3)cc1	/	i	/	/	i
C=CCN1C(=O)N/C(=C/c2ccc(N3CCOCC3)o2)C1=O	5.8µM*	/	5.8µM*	/	/
COc1ccc(S(=O)(=O)N2c3ccccc3OCC2C)cc1 (stereo not drawn)	2.59µM*	1.16µM*	1.3µM*	74.3	?
Nc1nc(SCn2nnc3ccccc3c2=O)n[nH]1	-1.4%	i	1.1%	-18.7	i
CCc1cccc2c(C(O)(c3c[nH]c4c(CC)cccc34)c3c[nH]c4c(CC)cccc34)c[nH]c12	/	i	/	/	i
COc1ccccc1/C=C/c1nc2ccccc2n1C(C)C	/	i	/	/	i
CC(NC(=O)c1ccc(Br)s1)c1ccncc1 (stereo not drawn)	-6.3%	i	-0.5%	2.5	i
Cc1cccc(NC(=O)c2cc(Cl)ccc2[N+](=O)[O-])c1	-1.1%	i	4.4%	-1.8	i
CC(c1ccccc1)N(C)C(=O)CSc1nnc(C2CC2)n1C1CC1 (stereo not drawn)	-3.7%	i	-2.1%	-3.4	i
O=C(/C=C/c1ccnc2ccccc12)c1cccs1	?	i	9.2µM*	-117.5*	?
CC(C)CC(C(=O)OCC(=O)N1CCN(c2ccccc2)CC1)N1C(=O)c2ccccc2C1=O (stereo not drawn)	-2.3%	i	1.0%	-7.2	16.4µM*
COc1ccc(-c2oc(=O)c3cc(OC)c(OC)cc3c2-c2cc(F)cc(OC)c2)cc1	25.3%	i	?	0.8	i
O=[N+]([O-])c1ccc(NNC(=S)Nc2ccc(F)cc2)cc1	-1.7%	?	-1.0%	-58.5*	20.6µM*
Cc1cccc(Cc2c(C)nc3c(-c4ccccc4)c(C)[nH]n3c2=O)c1	/	10.3µM*	/	/	i
CN(C)CC(O)CN1C(=O)N(CN2C(=O)N(CC(O)CN(C)C)C(=O)C2(C)C)C(C)(C)C1=O (stereo not drawn)	-1.5%	i	2.1%	15.6	i
Cc1cc2cc(CN(Cc3cccs3)C(c3nnnn3C(C)(C)C)C(C)C)c3nnnn3c2cc1C (stereo not drawn)	-2.6%	i	1.5%	20.4	1.84µM*
Cc1ccc(NC(=S)Nc2cccc3cnccc23)cc1C	-4.7%	?	-3.4%	-78.4*	?
COc1cc2c(cc1NC(=O)C(C)OC(=O)C1CC(=O)N(Cc3ccco3)C1)oc1ccccc12 (stereo not drawn)	-1.0%[9.22 µM]	i	?	-17.9	i
O=C(NC(=S)Nc1ccc(S(=O)(=O)Nc2ncccn2)cc1)c1ccc(Br)cc1	18.4µM*	i	2.0%	22.5	i
COc1ccc(-c2cc(-c3ccc(Cl)cc3)c(C#N)c(SCC(=O)O)n2)cc1	-61.3%	i	16.4µM*	-9.8	i
CCN(C(=O)CCc1nnc2ccc(NCc3ccco3)nn12)c1ccccc1	-3.7%	i	1.4%	63.6	?
COc1ccc(CCC(=O)NCC(=O)OCc2ccccc2)cc1	-12.5%	i	21.1%	13.5	i
